Screens: PubChem, National Center for Advancing Translational Sciences (NCATS)
CBFb RUNX1 block = inhibitors of human CBF-beta and RUNX1 interaction; AlphaScreen CBFb-His/RUNX1-biotin binding, biochemical; Potency, µM (titrated, usually from 59.8 µM), usual class: inhibitors; 230,000 tested, under 10 active; AID 1477
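Compounds were screened at multiple concentrations against a preformed CBF-beta(His)/RUNX1(biotin) complex (30 nM of each) for 15 min at room temperature, followed by 90 min with nickel and streptavidin beads and AlphaScreen reading.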
Integrin act MD = integrin-mediated muscular dystrophy alleviation activation. alpha7betagal myoblasts, beta-gal FDG fluorescence, 48 h. AID 624291. actives 0.064% (n = 350,000). Potency, µM (doses to about 38.3 µM), actives largely listed as activators; also: nearly all actives have a fitted effect of over 60% in size
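Alpha7betagal+/- myoblasts (passage 13) were plated 16-24 hr, then exposed to compounds (1:260 dilution of DMSO stock) for 48 hours at 37C. After MPER lysis, β-galactosidase reporter activity was read as FDG fluorescence (ex 480/em 540) after 30 minutes.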
N370S GC mod = inhibitors or activators of N370S glucocerebrosidase for Gaucher disease. N370S GC spleen homogenate, 4MU-glucoside fluorescence. P04062. Potency, µM (highest dose often 59.4 µM), usual class: inhibitors. actives 0.092% (n = 330,000)
Anesthetic bind = binds horse apoferritin like a general anesthetic. P02791. apoferritin/1-aminoanthracene competitive binding, fluorescence. Potency, µM (top dose mostly 77.5 µM), hits mostly inhibitors. actives 0.074% (n = 350,000); also: nearly all actives have a fitted effect of over 20% in size
Target sequence (P02791 2-175 limits assumed): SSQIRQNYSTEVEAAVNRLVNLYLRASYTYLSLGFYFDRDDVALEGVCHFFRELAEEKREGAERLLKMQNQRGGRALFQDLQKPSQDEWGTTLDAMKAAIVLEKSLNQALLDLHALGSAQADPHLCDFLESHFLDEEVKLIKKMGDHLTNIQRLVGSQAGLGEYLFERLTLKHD
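In PBS, apoferritin at 10 uM is loaded with 1-AMA from a 50% saturated solution. After 10 min of compound exposure at ambient temperature, reduced 535 nm fluorescence indicates probe displacement.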
GRP78 ERSR act = ER stress response induction in glioma | U87-MG GRP78 promoter luciferase reporter, 16 h | Potency, µM, most hits filed as activators | actives 0.02% (n = 420,000); also: series mostly up to about 76 µM; nearly all actives have a fitted effect of over 35% in size
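Stably transfected U87-MG human glioma cells carrying a GRP78-based luminescent sensor were seeded at 1000 cells/well, pin-dosed with compounds and incubated 16 h. Luciferase reagent was then added, and end-point luminescence was read after 10 min at room temperature.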
ClpP mod = qHTS Assay for Activators of ClpP; Potency, µM (highest dose often 57.5 µM); purified B. subtilis ClpP, FRET peptide cleavage, 20 min; actives 1.9% (n = 340,000); active = well fitted falling curve with a large enough effect; inconclusive = small, poorly fitted or top-dose-only effect; inactive = no such curve, though single readings can be large or run the other way; also: the source files actives as falling curves though it sought activators and does not explain the sign; nearly all actives have a fitted effect of over 65% in size
Target sequence (P80244 whole entry, looked up): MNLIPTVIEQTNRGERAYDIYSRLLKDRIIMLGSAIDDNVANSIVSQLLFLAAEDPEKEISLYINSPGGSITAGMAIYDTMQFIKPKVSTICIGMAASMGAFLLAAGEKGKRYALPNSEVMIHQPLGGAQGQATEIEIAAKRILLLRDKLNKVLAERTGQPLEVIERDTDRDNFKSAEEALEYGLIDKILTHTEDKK
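FRET quenching reversal measured ClpP activation: 10 microg/mL B. subtilis ClpP at pH 8 with the FRET-FV decapeptide, read at 430 nm after 320 nm excitation. The 20-min minus 0-min signal was scaled between DMSO/no-enzyme wells and ADEP (5.8 microM final).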
Large screens that a line does not name were inactive. The entries come from a sample that favours hits as a whole. Unless noted, calls follow the shape of the dose curve; as a rule, active = well fitted curve in the direction sought with a large enough effect; inconclusive = small, poorly fitted or top-dose-only effect, or another doubt; inactive = no such curve, though single readings can be large; an effect the other way counts as inactive or inconclusive.

CCCc1nc2sc3c(=O)n(N)cnc3c2c2c1COC(C)(C)C2	none (no result: Integrin act MD, GRP78 ERSR act, ClpP mod)
C=C(C)COc1ccc2c(CC)cc(=O)oc2c1C	ClpP mod 13µM
COc1cc(/C=C/C(=O)Nc2nc3ccc(S(=O)(=O)N(C)C)cc3s2)cc(OC)c1OC	ClpP mod 7.9µM
CC1CCCC(NC(=O)c2ccc3c(=O)n(CC4CCCO4)c(=O)[nH]c3c2)C1C (stereo not drawn)	ClpP mod 25µM
N#C/C(=C\c1ccc(OC(=O)c2cccs2)cc1)c1nc2ccccc2[nH]1	ClpP mod 28µM
CCCCc1cc2c(=O)c(C(=O)OC)c[nH]c2cc1OCc1ccccc1	none (no result: CBFb RUNX1 block, Integrin act MD, N370S GC mod, Anesthetic bind, ClpP mod)
CCC[C@H]1COCCS(=O)(=O)N1Cc1cccc(F)c1	none (no result: CBFb RUNX1 block, Integrin act MD, N370S GC mod, Anesthetic bind)
O=C(CN1CCOCC1)Nc1nc2cc([N+](=O)[O-])ccc2s1	none
Cc1cc(=O)oc2c(C)c(OCC(=O)N(C)C)ccc12	ClpP mod 16µM
COc1ccc2c(c1)-c1nc(-n3ncc(C(=O)N(C)CC4CCCN(C)C4)c3C)ncc1CC2 (stereo not drawn)	none (no result: CBFb RUNX1 block, Integrin act MD, N370S GC mod, Anesthetic bind, ClpP mod)
CN(C)CCCCCCNc1nccc(N2CCN(C)CC2)n1	none (no result: CBFb RUNX1 block, Integrin act MD, N370S GC mod, Anesthetic bind)
CCCS(=O)(=O)NCc1c(C)ncc2c1CCN(C(=O)c1cccc(Cl)c1F)C2	none (no result: CBFb RUNX1 block, Integrin act MD, N370S GC mod, Anesthetic bind, ClpP mod)
CC(=O)Nc1ccc(N(CC(O)Cn2c3ccccc3c3ccccc32)S(=O)(=O)c2ccc(C)cc2)cc1 (stereo not drawn)	Integrin act MD inconclusive
CCCCC(=O)NCCc1cc2ccc(OC)cc2[nH]c1=O	ClpP mod 25µM
COc1cc(/C=C/C(=O)Nc2nnc(C(C)(C)C)s2)cc(OC)c1OC	ClpP mod 32µM
Cc1ccc(C2C3=C(CCCC3=O)Nc3nc(SCC(=O)NCc4ccco4)[nH]c(=O)c32)cc1 (stereo not drawn)	ClpP mod 20µM
COC(=O)c1c(C#N)c(N)nc2c1CCCC2	ClpP mod 28µM
Cc1ccc(-c2ccnc(-n3ncc(C(=O)N4CCCCC4c4cccnc4)c3C3CC3)n2)o1 (stereo not drawn)	none (no result: CBFb RUNX1 block, Integrin act MD, N370S GC mod, Anesthetic bind, ClpP mod)
COc1ccc(CC(=O)NO)cc1OC	none (no result: CBFb RUNX1 block, Integrin act MD, N370S GC mod, Anesthetic bind, GRP78 ERSR act)
O=C(COc1ccc(Cl)cc1)Nc1ccc(Cc2ccncc2)cc1	Anesthetic bind inconclusive, ClpP mod 7.1µM
COc1ccc(-c2cc(C(=O)N3CCCC3)c3ccccc3n2)cc1OC	none (no result: CBFb RUNX1 block)
CCOc1ccc2c(c1)C(C)=CC(C)(C)N2C(=O)Nc1ccccc1	ClpP mod 28µM
COc1ccc(Oc2cc(F)nc(N)n2)cc1	none
CS(=O)(=O)N(CC(=O)N/N=C/c1cc2c(cc1Br)OCO2)c1ccccc1Br	ClpP mod inconclusive
Cc1cccc2c(Nc3ccc4c(c3)OCO4)nc(CN3CCC(N4CCCCC4)CC3)nc12	none (no result: CBFb RUNX1 block, Integrin act MD, N370S GC mod, Anesthetic bind, ClpP mod)
Cc1ccc(NS(=O)(=O)c2cccc(C(=O)N3CCCCCC3)c2)cc1	none (no result: CBFb RUNX1 block, Anesthetic bind)
C=C(C)c1cccc(C(C)(C)NC(=O)Nc2cccnc2)c1	N370S GC mod 22µM (no result: CBFb RUNX1 block, ClpP mod)
COC(=O)c1ccc2c(=O)n(CCCCCC(=O)O)c(=O)[nH]c2c1	ClpP mod 28µM
COC(=O)CSc1nc2sc3c(c2c(=O)n1-c1ccccc1)CCN(C)C3	N370S GC mod inconclusive, ClpP mod 18µM
CSc1nc(NCC(C)C)c2c3c(sc2n1)CN(C)CC3	ClpP mod inconclusive
Cc1oc(-c2ccc(Cl)cc2)nc1CSCC(=O)NCc1ccccc1Cl	ClpP mod 32µM (no result: CBFb RUNX1 block, Integrin act MD, N370S GC mod)
Cc1ccc2nc(CNC(=O)c3cc(NC(=O)c4ccccc4)cc4ncn(C5CCCC5)c34)cn2c1	none (no result: CBFb RUNX1 block, Integrin act MD, N370S GC mod, Anesthetic bind, ClpP mod)
COc1cccc(Nc2ncnc3ccccc23)c1	none
CC(C)Sc1nc(N)c2c3c(sc2n1)CN(C)CC3	GRP78 ERSR act inconclusive, ClpP mod 28µM
S=C(NCCCc1cnc[nH]1)NCCCN(Cc1ccc(Cl)cc1)c1ncc(Br)cn1	none (no result: CBFb RUNX1 block, Integrin act MD, N370S GC mod, Anesthetic bind)
O=C(Oc1cccc(Nc2ncnc3ccccc23)c1)c1ccccc1Cl	ClpP mod 32µM
O=C(c1ccccc1-n1cccn1)N1CCOc2c(cc(-c3ncc(C(F)(F)F)cc3Cl)cc2OCC2CCCO2)C1 (stereo not drawn)	none (no result: CBFb RUNX1 block, Integrin act MD, N370S GC mod, Anesthetic bind, ClpP mod)
